# Records with an inconclusive call do not appear. Some of the results follow. The source made the active and inactive calls. Unless noted, calls come from the whole dose curve; as a rule, active = well fitted curve in the direction sought with a large enough effect; inconclusive = small, poorly fitted or top-dose-only effect, or another doubt; inactive = no such curve, though single readings can be large; an effect the other way counts as inactive or inconclusive.
# Columns and labels:
# [1] = AP1 Signaling Pathway (AID 357; active = well fitted curve in either direction with a large enough effect, not every such curve was filed as active;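 note: ME-180 reporter cells stimulated with EGF at its EC50 level; % is set by controls: 0 for no effect and ±100 for the full control effect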); details: ME-180 (cervical carcinoma) AP-1-bla reporter, EGF-induced, beta-lactamase ratio, 5 h; at 7.69 µM (top of the series) unless noted
# Procedure, shortened: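 Beta-lactamase reporter under AP-1 response element, ME-180 background. Stimulus: EC50 EGF. Compound exposure 5 h, 37 °C. Detection: CCF4, 2.5 h RT, 460/530 nm. Values: AC50 from titration.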
# [2] = Stat Signaling Pathway (AID 446; active = well fitted curve in either direction with a large enough effect, not every such curve was filed as active;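 note: ME-180 cervical cancer cells given 40 pM IL-6 alongside compound; SIE-controlled beta-lactamase reporter measured as 460/530 nm FRET emission ratio; % is set by controls: 0 for no effect and ±100 for the full control effect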)
# Procedure, shortened: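 Overnight-plated ME-180 cells bearing a STAT Inducible Element beta-lactamase reporter; 5 h co-exposure to compound and 40 pM IL-6; values normalized to 300 pM IL-6 and 125 nM JAK inhibitor controls.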
# [3] = target: Glucocorticoid receptor (Homo sapiens) (UniProt P04150); assay: GR-GFP Redistribution (AID 450;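 active = compounds whose dose series gives a full or clear partial fitted curve of increased nuclear translocation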; note: potency is the fitted concentration of half-maximal effect); details: U2OS GR-GFP nuclear translocation, laser cytometry, 2 h
# Sequence of Glucocorticoid receptor (Homo sapiens) (P04150 whole entry, looked up): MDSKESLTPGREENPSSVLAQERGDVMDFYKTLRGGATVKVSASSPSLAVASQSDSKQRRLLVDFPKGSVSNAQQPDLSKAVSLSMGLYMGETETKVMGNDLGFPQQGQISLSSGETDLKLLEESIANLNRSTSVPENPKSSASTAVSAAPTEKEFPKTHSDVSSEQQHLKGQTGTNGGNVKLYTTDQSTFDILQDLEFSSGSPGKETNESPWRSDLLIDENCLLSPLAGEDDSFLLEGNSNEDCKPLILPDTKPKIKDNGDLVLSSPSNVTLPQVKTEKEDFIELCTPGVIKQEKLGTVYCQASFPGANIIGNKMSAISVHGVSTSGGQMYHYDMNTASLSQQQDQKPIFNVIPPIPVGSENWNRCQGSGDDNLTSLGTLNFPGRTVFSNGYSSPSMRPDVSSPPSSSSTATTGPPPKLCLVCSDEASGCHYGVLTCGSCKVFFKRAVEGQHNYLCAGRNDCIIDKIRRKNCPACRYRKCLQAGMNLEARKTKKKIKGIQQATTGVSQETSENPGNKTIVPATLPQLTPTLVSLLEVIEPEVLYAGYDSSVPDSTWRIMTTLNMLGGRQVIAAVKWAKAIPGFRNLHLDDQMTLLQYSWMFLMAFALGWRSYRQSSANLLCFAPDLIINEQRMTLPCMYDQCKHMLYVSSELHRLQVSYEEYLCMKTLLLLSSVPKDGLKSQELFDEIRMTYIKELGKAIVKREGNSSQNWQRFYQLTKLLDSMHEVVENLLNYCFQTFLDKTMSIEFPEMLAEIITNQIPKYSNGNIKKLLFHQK
# [4] = target: Rap guanine nucleotide exchange factor 3 (Homo sapiens) (UniProt O95398); assay: Confirmatory qHTS for antagonist of cAMP-regulated guanine nucleotide exchange factor 3 (EPAC1) (AID 1645880); details: EPAC1 Rap1B-BODIPY-GDP exchange, fluorescence; activity, negative = inhibition: at 115 µM (top of the series); note: nearly all actives have a fitted effect of over 55% in size; note: potency is the fitted concentration of half-maximal effect;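 for activity, negative = inhibition: plate controls were DMSO only for no effect and full effect of the ATA control for full effect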
# Sequence of Rap guanine nucleotide exchange factor 3 (Homo sapiens) (O95398 whole entry, looked up): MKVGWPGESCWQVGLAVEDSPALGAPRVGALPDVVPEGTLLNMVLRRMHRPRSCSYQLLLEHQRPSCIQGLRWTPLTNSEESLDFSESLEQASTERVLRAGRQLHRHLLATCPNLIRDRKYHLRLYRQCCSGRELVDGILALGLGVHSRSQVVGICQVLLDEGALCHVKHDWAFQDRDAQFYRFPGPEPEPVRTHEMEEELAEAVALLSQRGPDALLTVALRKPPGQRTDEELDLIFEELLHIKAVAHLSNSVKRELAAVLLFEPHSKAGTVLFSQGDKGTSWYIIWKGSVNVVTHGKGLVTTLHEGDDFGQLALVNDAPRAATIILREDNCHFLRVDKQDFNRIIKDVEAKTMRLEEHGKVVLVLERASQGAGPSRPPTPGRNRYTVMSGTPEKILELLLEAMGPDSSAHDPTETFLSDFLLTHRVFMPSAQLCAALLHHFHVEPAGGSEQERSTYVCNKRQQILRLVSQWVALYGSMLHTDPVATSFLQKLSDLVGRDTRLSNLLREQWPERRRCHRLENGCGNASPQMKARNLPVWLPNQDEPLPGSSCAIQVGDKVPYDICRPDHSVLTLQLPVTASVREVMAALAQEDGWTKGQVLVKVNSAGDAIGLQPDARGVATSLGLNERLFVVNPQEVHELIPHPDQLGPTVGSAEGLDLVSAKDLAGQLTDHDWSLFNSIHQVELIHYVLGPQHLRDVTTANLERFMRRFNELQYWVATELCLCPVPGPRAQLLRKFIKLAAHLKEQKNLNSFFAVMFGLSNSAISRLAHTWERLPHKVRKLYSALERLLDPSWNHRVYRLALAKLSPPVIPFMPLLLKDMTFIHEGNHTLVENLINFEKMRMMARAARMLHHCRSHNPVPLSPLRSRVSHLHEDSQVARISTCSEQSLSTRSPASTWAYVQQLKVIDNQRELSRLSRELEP
# Procedure, shortened: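 Released BODIPY-GDP fluoresces less than Rap1-bound BODIPY-GDP; the signal is followed at 480/540 nm at 5-min intervals over 30 min, after 5 min at room temperature. Reactions contain 100 nM EPAC1, 250 nM RAP1B-BODIPY-GDP and 50 uM GDP; results are normalized to ATA and DMSO.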
# [5] = target: Rap guanine nucleotide exchange factor 3 (Homo sapiens) (UniProt O95398); assay: Confirmatory qHTS for agonist of cAMP-regulated guanine nucleotide exchange factor 3 (EPAC1) (AID 1645881); note: nearly all actives have a fitted effect of over 75% in size; note: potency is the fitted concentration of half-maximal effect;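 for activation: EPAC1 catalysed release of BODIPY-GDP from Rap1B seen as fluorescence loss; 100% = effect of cAMP agonist control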
# [6] = target: Rap guanine nucleotide exchange factor 4 (Homo sapiens) (UniProt Q8WZA2); assay: Confirmatory qHTS for agonist of cAMP-regulated guanine nucleotide exchange factor 4 (EPAC2) (AID 1645884);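 note: nucleotide exchange releases bodipy-GDP from Rap1 and this lowers its fluorescence; nearly all actives have a fitted effect of over 65% in size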; note: potency is the fitted concentration of half-maximal effect; for activation: % is set by controls: 0 for no effect and ±100 for the full control effect
# Sequence of Rap guanine nucleotide exchange factor 4 (Homo sapiens) (Q8WZA2 whole entry, looked up): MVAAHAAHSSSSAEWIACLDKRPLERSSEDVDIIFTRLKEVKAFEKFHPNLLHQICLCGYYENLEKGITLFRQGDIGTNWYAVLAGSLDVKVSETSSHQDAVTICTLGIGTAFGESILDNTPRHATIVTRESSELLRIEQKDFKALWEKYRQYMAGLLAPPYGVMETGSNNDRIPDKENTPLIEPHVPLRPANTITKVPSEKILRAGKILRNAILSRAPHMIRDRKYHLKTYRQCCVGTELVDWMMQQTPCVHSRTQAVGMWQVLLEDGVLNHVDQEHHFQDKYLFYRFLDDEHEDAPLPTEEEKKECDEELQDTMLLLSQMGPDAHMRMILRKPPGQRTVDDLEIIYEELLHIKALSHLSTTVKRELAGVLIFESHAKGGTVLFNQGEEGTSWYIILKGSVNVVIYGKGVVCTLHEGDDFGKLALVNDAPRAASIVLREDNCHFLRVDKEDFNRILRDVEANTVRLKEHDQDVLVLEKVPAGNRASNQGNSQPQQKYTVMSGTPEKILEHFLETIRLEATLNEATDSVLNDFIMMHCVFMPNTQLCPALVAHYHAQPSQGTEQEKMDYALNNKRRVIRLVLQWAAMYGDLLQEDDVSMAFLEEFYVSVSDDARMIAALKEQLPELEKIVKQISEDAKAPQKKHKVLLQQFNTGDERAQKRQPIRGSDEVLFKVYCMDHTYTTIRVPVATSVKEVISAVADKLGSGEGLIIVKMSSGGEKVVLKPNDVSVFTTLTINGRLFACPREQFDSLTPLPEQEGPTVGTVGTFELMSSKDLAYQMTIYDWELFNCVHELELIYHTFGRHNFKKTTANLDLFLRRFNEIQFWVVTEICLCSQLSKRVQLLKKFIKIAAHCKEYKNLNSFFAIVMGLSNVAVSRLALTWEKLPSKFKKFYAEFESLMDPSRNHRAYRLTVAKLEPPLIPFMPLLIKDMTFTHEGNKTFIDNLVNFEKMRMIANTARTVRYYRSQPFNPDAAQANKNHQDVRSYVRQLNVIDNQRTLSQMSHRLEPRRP
# [7] = target: Rap guanine nucleotide exchange factor 4 (Homo sapiens) (UniProt Q8WZA2); assay: Confirmatory qHTS for antagonist of cAMP-regulated guanine nucleotide exchange factor 4 (EPAC2) (AID 1645885); note: nearly all actives have a fitted effect of over 25% in size; note: potency is the fitted concentration of half-maximal effect
# [8] = target: Rap guanine nucleotide exchange factor 3 (Homo sapiens) (UniProt O95398); assay: Counterscreen qHTS for antagonist of cAMP-regulated guanine nucleotide exchange factor 3 (EPAC1) (AID 1645888); note: % of control where 0% means no effect
# Procedure, shortened: (§1)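 Rap1B-BODIPY-GDP 250 nM + GDP 50 uM; cpds 7-pt, final 9.74 nM–152 uM (activator mode) or from 7.32 nM upwards (inhibitor mode); RT; FI 480/540 nm at 5 and 30 min, then ± cAMP, reread.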
# [9] = target: Rap guanine nucleotide exchange factor 3 (Homo sapiens) (UniProt O95398); assay: Counterscreen qHTS for agonist of cAMP-regulated guanine nucleotide exchange factor 3 (EPAC1) (AID 1645889); note: nearly all actives have a fitted effect of over 40% in size; note: potency is the fitted concentration of half-maximal effect; for activation: % of control where 0% means no effect
# Procedure, shortened: as §1
# [10] = target: Tumor susceptibility gene 101 protein (Homo sapiens) (UniProt Q99816); assay: qHTS Assay for Iinhibitors of HIV-1 Budding by Blocking the Interaction of PTAP/TSG101: Hit Validation (AID 651600); note: nearly all actives have a fitted effect of over 70% in size; note: potency is the fitted concentration of half-maximal effect
# Sequence of Tumor susceptibility gene 101 protein (Homo sapiens) (Q99816 whole entry, looked up, the tested form may be a part): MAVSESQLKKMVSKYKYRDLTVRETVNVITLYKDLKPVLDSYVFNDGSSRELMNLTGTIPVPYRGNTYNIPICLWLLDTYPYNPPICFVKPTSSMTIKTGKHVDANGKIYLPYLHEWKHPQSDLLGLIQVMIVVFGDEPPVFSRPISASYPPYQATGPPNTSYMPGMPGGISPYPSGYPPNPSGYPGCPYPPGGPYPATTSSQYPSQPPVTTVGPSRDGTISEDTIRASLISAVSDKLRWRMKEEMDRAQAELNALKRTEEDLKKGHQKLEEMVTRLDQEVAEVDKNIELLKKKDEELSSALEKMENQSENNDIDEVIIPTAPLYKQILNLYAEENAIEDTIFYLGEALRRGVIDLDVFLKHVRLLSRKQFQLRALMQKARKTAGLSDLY
# Procedure, shortened: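 Displacement of a FITC-labeled PTAP-motif peptide (50 nM) from the Tsg101 binding domain (10 uM) was monitored by fluorescence polarization after a 20 min room-temperature incubation.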
# [11] = NFAT Signaling Pathway (AID 444; active = well fitted curve in either direction with a large enough effect, not every such curve was filed as active;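 note: carbachol stimulus at about its EC50 of 1 µM final; % is set by controls: 0 for no effect and ±100 for the full control effect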); details: Jurkat NFAT-bla M1, carbachol, beta-lactamase ratio, 5 h; at 7.69 µM (top of the series) unless noted
# Procedure, shortened: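 Read-out: CCF4 FRET ratio (460 nm/530 nm) after 1 h RT dye loading, used for %activity and AC50 from titration series. Cells: Jurkat NFAT-β-lactamase/M1 line, treated with compound plus 1 uM carbachol for 5 h, 37 °C.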
# [12] = target: Lethal(3)malignant brain tumor-like protein 1 (Homo sapiens) (UniProt Q9Y468); assay: qHTS Assay for the Inhibitors of L3MBTL1: Hit Validation (AID 540279); details: L3MBTL1 methyl-lysine binding inhibition, biochemical qHTS; note: potency is the fitted concentration of half-maximal effect; nearly all actives have a fitted effect of over 70% in size
# Procedure, shortened: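 AlphaScreen displacement: 50 nM L3MBTL1 bound to 75 nM biotin-H3K9me1 peptide for 30 min, compound added for 30 min at room temperature, then beads at 10 ug/mL final for 30 min in the dark. Cefsulodin titration served as intraplate control.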
# [13] = target: DNA polymerase iota (Homo sapiens) (UniProt Q9UNA4); assay: qHTS for Inhibitors of Polymerase Iota: Confirmatory Assay for Cherry-picked Compounds (AID 720496); details: Pol iota primer extension, TAMRA/BHQ fluorescence; note: potency is the fitted concentration of half-maximal effect
# Sequence of DNA polymerase iota (Homo sapiens) (Q9UNA4 whole entry, looked up): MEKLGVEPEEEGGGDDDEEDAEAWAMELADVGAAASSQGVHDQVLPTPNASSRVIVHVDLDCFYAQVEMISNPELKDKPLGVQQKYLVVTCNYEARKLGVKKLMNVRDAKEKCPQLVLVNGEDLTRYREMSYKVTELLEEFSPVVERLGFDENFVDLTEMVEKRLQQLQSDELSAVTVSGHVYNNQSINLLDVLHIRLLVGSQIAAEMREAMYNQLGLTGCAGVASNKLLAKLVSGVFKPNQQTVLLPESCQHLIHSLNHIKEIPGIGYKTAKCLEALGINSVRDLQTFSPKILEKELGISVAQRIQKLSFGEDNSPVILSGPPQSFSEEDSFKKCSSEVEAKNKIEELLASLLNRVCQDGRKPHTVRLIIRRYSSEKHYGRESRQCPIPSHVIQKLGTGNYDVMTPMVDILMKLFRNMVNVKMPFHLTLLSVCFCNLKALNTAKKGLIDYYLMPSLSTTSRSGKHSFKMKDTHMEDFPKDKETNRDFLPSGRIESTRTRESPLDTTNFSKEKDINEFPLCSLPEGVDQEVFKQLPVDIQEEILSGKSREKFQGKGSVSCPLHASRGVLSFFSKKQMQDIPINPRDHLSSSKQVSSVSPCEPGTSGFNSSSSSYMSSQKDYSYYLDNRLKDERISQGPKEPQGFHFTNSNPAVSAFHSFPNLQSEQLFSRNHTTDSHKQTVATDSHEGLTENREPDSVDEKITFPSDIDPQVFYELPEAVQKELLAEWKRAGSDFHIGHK
# Procedure, shortened: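 Using TAMRA dequenching as read-out, activity of 10 nM human Pol iota on 50 nM (final) primer/reporter/template substrate was tracked from 0 to 10 min, following a 15 min room-temperature compound preincubation.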
# [14] = target: DNA polymerase kappa (Homo sapiens) (UniProt Q9UBT6); assay: qHTS for Inhibitors of Polymerase Kappa: Confirmatory Assay for Cherry-picked Compounds (AID 720501); details: purified Pol-kappa, fluorescent strand-displacement substrate; note: potency is the fitted concentration of half-maximal effect
# Procedure, shortened: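 Strand-displacement fluorescence read-out: TAMRA reporter released from a BHQ-2-quenched template, measured at 525/598 nm over a 10 min kinetic window. Substrate was 50 nM final; enzyme was 10 nM Pol-kappa, preincubated 15 min at room temperature with compound.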
# [15] = target: DNA polymerase eta (Homo sapiens) (UniProt Q9Y253); assay: qHTS for Inhibitors of Polymerase Eta: Confirmatory Assay for Cherry-picked Compounds (AID 720502); details: Pol eta primer extension, TAMRA/BHQ fluorescence, 10 min; note: potency is the fitted concentration of half-maximal effect
# Sequence of DNA polymerase eta (Homo sapiens) (Q9Y253 whole entry, looked up): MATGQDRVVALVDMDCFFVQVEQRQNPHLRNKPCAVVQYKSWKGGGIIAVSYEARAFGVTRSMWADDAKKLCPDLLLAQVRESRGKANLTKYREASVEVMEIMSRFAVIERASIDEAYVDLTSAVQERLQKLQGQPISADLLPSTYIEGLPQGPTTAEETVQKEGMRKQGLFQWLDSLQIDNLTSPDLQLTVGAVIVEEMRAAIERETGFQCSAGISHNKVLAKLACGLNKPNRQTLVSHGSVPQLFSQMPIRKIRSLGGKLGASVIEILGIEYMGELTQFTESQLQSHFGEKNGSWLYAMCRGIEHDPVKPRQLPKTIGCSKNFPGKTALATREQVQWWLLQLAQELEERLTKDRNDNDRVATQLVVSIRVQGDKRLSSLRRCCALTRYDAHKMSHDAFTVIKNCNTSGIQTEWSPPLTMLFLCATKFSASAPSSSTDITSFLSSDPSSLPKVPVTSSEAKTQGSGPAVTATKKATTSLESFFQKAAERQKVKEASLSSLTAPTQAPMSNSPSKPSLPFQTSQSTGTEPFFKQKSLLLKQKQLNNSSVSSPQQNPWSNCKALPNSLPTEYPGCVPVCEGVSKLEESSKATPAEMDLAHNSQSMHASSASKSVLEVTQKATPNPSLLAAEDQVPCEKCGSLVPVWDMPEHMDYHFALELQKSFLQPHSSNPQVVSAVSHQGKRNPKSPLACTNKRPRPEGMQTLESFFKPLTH
# Procedure, shortened: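 Quenched-fluorescence replication assay: 10 nM Pol eta, 50 nM substrate final, 15 min compound preincubation at room temperature, 10 min kinetic reaction read at 525/598 nm.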
# [16] = target: Catechol O-methyltransferase (Homo sapiens) (UniProt P21964); assay: Confirmatory Screen for Target Class Profiling of Small Molecule Inhibitors of Methyltransferases (AID 1745852; calls by dose curve; note: potency is the fitted concentration of half-maximal effect); details: MTase-Glo luminescence, SAH detection, recombinant enzyme; measured here: COMT max response; stronger effect = lower value
# [17] = target: Guanidinoacetate N-methyltransferase (Homo sapiens) (UniProt Q14353); assay: as above; details: activity change, negative = inhibition: at 57.3 µM (top of the series) unless noted
# [18] = target: Nicotinamide N-methyltransferase (Homo sapiens) (UniProt P40261); assay: as above; details: MTase-Glo luminescence, SAH detection, recombinant enzyme; measured here: NNMT max response; stronger effect = lower value
# [19] = target: Phenylethanolamine N-methyltransferase (Homo sapiens) (UniProt P11086); assay: as above; details: MTase-Glo luminescence, SAH detection, recombinant enzyme; measured here: PNMT max response; stronger effect = lower value
# Sequence of Phenylethanolamine N-methyltransferase (Homo sapiens) (P11086 whole entry, looked up): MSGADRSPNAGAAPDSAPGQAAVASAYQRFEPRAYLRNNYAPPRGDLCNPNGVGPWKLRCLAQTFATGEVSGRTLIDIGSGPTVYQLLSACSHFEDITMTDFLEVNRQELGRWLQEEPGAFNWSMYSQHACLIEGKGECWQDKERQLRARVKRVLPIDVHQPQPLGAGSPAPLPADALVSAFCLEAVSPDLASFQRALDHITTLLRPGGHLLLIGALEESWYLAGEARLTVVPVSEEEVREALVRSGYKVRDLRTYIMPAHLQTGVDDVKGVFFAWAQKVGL
compound,measurement,setting,value
COC(=O)c1cc(Br)c(=O)n(CCc2ccc(F)cc2)c1,"activity change, negative = inhibition",[1],4.29% [at 17.2 µM] (inactive)
same,outcome,[2],inactive
same,Potency,[3],> 20.6 µM (inactive)
same,Potency,[4],inactive
same,Potency,[5],inactive
same,Potency,[6],inactive
same,Potency,[7],inactive
same,Potency,[8],inactive
same,Potency,[9],inactive
Cc1ccc(-c2cn3nc(-c4ccccc4)c(-c4ccccc4)nc3n2)cc1,Potency,[10],25.9 µM (active)
same,Potency,[4],inactive
same,Potency,[5],inactive
same,Potency,[6],inactive
same,Potency,[7],inactive
same,Potency,[8],inactive
same,Potency,[9],inactive
Cc1ccc(SCc2nnc(N)s2)cc1,"activity change, negative = inhibition",[1],14.2% [at 17.2 µM] (inactive)
same,"activity change, negative = inhibition",[11],-2.66% [at 17.2 µM] (inactive)
same,outcome,[2],inactive
same,Potency,[3],> 20.6 µM (inactive)
same,Potency,[4],inactive
same,Potency,[5],inactive
same,activation,[6],"8.48% [at 17.1 µM, percent relative to cAMP agonist control] (inactive)"
same,Potency,[7],inactive
same,"activity change, negative = inhibition",[8],3.94% [at 30.8 µM] (inactive)
same,activation,[9],7.74% [at 30.8 µM] (inactive)
COc1ccc(CNC(=O)C(C#N)c2nc3ccccc3nc2N2CCCC2)cc1 (configuration not stated),Potency,[10],9.19 µM (active)
same,Potency,[4],inactive
same,Potency,[5],inactive
same,Potency,[6],inactive
same,Potency,[7],inactive
same,Potency,[8],inactive
same,Potency,[9],inactive
Cn1c(=O)c(N)c2c3c(c(Br)ccc31)C(=O)c1ccccc1-2,Potency,[10],1.63 µM (active)
same,Potency,[4],26.9 µM (active)
same,Potency,[5],inactive
same,Potency,[6],inactive
same,Potency,[7],26.9 µM (active)
same,Potency,[8],inactive
same,Potency,[9],inactive
O=C(OCCN1C(=O)c2cccc3c(N4CCOCC4)ccc(c23)C1=O)c1cccc(Cl)c1,Potency,[10],inactive
same,Potency,[4],inactive
same,Potency,[5],89.1 µM (active)
same,Potency,[6],100 µM (active)
same,Potency,[7],75.7 µM (active)
same,Potency,[8],inactive
same,Potency,[9],3.16 µM (active)
Cc1ccc(N=C2NC(=O)/C(=C/C=C/c3ccco3)S2)cc1C,Potency,[12],21.2 µM (active)
same,Potency,[13],47.4 µM (active)
same,Potency,[14],47.4 µM (active)
same,Potency,[15],53.6 µM (active)
same,Potency,[4],12.6 µM (active)
same,Potency,[5],inactive
same,activation,[6],"-4% [at 17.1 µM, percent relative to cAMP agonist control] (inactive)"
same,Potency,[7],inactive
same,"activity change, negative = inhibition",[8],5.98% [at 30.8 µM] (inactive)
same,activation,[9],25.8% [at 30.8 µM] (inactive)
CSC1=NSC2=NC(=O)/C(=C\c3coc4ccccc4c3=O)C(=N)N12,Potency,[10],5.17 µM (active)
same,Potency,[4],inactive
same,Potency,[5],89.1 µM (active)
same,Potency,[6],100 µM (active)
same,Potency,[7],16.9 µM (active)
same,Potency,[8],inactive
same,Potency,[9],44.7 µM (active)
N=c1c(S(=O)(=O)c2ccc(Br)cc2)cc2c(=O)n3ccccc3nc2n1Cc1ccccc1,Potency,[10],inactive
same,Potency,[4],50.1 µM (active)
same,Potency,[5],inactive
same,activation,[6],"-5.31% [at 17.1 µM, percent relative to cAMP agonist control] (inactive)"
same,Potency,[7],inactive
same,"activity change, negative = inhibition",[8],-6.58% [at 30.8 µM] (inactive)
same,activation,[9],9.82% [at 30.8 µM] (inactive)
Cc1cc(C=C2C(=O)c3ccccc3C2=O)c(C)n1-c1ccc(Cl)cc1,Potency,[10],inactive
same,Potency,[4],inactive
same,Potency,[5],inactive
same,activation,[6],"3.84% [at 17.1 µM, percent relative to cAMP agonist control] (inactive)"
same,Potency,[7],inactive
same,"activity change, negative = inhibition",[8],-26.7% [at 30.8 µM] (inactive)
same,activation,[9],7.12% [at 30.8 µM] (inactive)
COc1ccc(Br)cc1/C=N/Nc1ccc(S(=O)(=O)Nc2ccccc2C(=O)O)cc1[N+](=O)[O-],Potency,[13],37.7 µM (active)
same,Potency,[14],42.3 µM (active)
same,Potency,[4],25.1 µM (active)
same,Potency,[5],inactive
same,activation,[6],"0.546% [at 17.1 µM, percent relative to cAMP agonist control] (inactive)"
same,Potency,[7],inactive
same,"activity change, negative = inhibition",[8],-3.11% [at 30.8 µM] (inactive)
same,activation,[9],19% [at 30.8 µM] (inactive)
COc1cc(OC)c(-c2cc(C(=O)O)ccc2OC)c(OC)c1,Potency,[10],inactive
same,Potency,[4],inactive
same,Potency,[5],inactive
same,activation,[6],"1.75% [at 17.1 µM, percent relative to cAMP agonist control] (inactive)"
same,Potency,[7],inactive
same,"activity change, negative = inhibition",[8],-0.0153% [at 30.8 µM] (inactive)
same,activation,[9],38.4% [at 30.8 µM] (inactive)
Cc1cc2nc3c(=O)n(C4CCCCC4)c(=O)[nH]c3nc2cc1N,Potency,[10],0.651 µM (active)
same,Potency,[4],inactive
same,Potency,[5],56.2 µM (active)
same,Potency,[6],56.2 µM (active)
same,Potency,[7],inactive
same,Potency,[8],inactive
same,Potency,[9],25.1 µM (active)
O=C(NCCc1ccccc1)c1ccc2c(=O)[nH]c3c(C(=O)NCC4CCCO4)sc(=S)n3c2c1 (configuration not stated),Potency,[4],75.7 µM (active)
same,Potency,[5],inactive
same,Potency,[6],inactive
same,Potency,[7],30.1 µM (active)
same,Potency,[8],inactive
same,Potency,[9],inactive
same,activity,[16],-68.6%
same,Potency,[17],24.1 µM (active)
same,activity,[18],-55.9%
same,activity,[19],-66.7%
COC(=O)c1ccc(COc2ccc(/C=C/C(=O)c3ccc(OC)c(CSCC(=O)O)c3)cc2OC)cc1,Potency,[13],75.2 µM (active)
same,Potency,[15],60.1 µM (active)
same,Potency,[4],37.9 µM (active)
same,Potency,[5],inactive
same,Potency,[6],inactive
same,Potency,[7],inactive
same,Potency,[8],inactive
same,Potency,[9],inactive
CSC1=NSC2=NC(=O)/C(=C/c3coc4ccccc4c3=O)C(=N)N12,Potency,[10],18.3 µM (active)
same,Potency,[4],inactive
same,Potency,[5],89.1 µM (active)
same,Potency,[6],100 µM (active)
same,Potency,[7],inactive
same,Potency,[8],inactive
same,Potency,[9],39.8 µM (active)
Cc1cccc(N2C(=O)c3cccc4c(N(C)CCO)ccc(c34)C2=O)c1,Potency,[10],3.66 µM (active)
same,Potency,[4],inactive
same,Potency,[5],89.1 µM (active)
same,Potency,[6],100 µM (active)
same,Potency,[7],inactive
same,Potency,[8],inactive
same,Potency,[9],39.8 µM (active)

# From PubChem BioAssay (NCATS)
